Source: ChEMBL document CHEMBL3988442, “University of Dundee, Small-Polar-MMV Screening Library” (2021)
The whole screen tested about 67,000 compounds, of which about 300 (0.45%) showed an effect of 50% or more. Shown is part of a subset that was picked to be rich in strong results.

Each compound was assayed against Polyketide synthase Pks13 (Mycobacterium tuberculosis (strain ATCC 25618 / H37Rv)) (UniProt I6X8D2) (assay: Mycobacterium tuberculosis Polyketide synthase 13 Thioesterase (PKS13)). Settings: 30 µM.
Sequence of Polyketide synthase Pks13 (Mycobacterium tuberculosis (strain ATCC 25618 / H37Rv)) (I6X8D2 whole entry): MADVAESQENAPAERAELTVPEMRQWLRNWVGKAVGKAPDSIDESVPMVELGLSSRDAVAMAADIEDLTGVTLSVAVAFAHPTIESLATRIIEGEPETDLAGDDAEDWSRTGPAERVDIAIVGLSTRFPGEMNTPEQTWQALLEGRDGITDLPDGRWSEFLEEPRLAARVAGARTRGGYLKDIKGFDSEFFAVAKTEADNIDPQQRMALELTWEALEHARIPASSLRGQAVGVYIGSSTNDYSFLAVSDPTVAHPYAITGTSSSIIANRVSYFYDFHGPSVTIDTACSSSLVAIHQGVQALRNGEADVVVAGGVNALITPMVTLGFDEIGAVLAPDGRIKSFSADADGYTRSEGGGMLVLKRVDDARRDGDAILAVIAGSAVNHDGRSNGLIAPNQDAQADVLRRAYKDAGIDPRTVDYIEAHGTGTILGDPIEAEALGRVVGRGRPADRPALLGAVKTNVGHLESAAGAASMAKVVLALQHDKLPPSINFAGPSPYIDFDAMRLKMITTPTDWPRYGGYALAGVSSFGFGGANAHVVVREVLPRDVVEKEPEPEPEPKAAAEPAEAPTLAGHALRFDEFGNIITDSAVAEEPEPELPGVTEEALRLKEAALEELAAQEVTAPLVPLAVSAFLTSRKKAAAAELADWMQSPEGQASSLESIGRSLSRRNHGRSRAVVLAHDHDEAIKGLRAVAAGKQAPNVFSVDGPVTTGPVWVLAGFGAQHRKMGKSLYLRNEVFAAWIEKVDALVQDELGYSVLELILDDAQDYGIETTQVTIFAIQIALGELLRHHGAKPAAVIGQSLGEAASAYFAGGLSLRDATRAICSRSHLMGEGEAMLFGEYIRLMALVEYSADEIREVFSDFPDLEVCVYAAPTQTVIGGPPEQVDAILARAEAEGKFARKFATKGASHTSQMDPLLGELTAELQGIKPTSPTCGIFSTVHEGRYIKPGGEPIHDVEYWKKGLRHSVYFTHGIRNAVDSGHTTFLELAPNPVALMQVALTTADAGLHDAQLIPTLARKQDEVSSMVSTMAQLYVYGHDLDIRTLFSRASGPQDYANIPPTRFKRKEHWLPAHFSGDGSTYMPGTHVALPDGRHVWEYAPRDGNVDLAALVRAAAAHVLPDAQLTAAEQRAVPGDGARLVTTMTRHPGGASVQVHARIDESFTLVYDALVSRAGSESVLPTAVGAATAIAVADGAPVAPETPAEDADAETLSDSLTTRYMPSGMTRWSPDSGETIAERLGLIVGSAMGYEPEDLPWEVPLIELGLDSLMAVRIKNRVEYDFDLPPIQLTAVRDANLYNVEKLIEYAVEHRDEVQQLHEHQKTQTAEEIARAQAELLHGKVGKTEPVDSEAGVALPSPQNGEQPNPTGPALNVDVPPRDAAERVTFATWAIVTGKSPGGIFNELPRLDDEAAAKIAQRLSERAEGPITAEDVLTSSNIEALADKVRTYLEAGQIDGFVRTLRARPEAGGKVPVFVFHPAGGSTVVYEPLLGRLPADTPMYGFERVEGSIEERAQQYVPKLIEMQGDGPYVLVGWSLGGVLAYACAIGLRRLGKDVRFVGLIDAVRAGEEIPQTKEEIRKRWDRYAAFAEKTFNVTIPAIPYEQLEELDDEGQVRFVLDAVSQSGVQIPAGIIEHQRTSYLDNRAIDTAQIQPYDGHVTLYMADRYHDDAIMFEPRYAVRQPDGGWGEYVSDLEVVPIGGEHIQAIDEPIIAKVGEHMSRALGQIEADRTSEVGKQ
Format: functional
Design: scale not given: in the data most compounds retested in dose-response had high values

Q: For `CC(=O)NC[C@@]1(COc2cnccn2)C[C@@H](O)[C@@H](O)C1`, which Percent Effect is on record?
A: -8.58%

Q: `CCOC(=O)CNC(=O)NCc1cc(C)n(-c2ccc(OC)cc2)c1C` was tested. Which Percent Effect did it give?
A: 10.9%

Q: `CN(CC(N)=O)C(=O)c1cnc(-c2ccc(Cl)s2)s1` was tested. Which Percent Effect did it give?
A: -171%

Q: For `Cc1cccc(CN2C[C@H](OCc3csc(C)n3)[C@H]3COC[C@H]32)n1`, which Percent Effect is on record?
A: -2.96%

Q: Which Percent Effect does the source give for `N#Cc1ccc(C(=O)O)nc1/C=C/c1cccc(Cl)c1` here?
A: 51.4%

Q: Which Percent Effect does the source give for `COCCN1C(=O)CC[C@@H]2[C@@H]1CCN2Cc1c(C)noc1C` here?
A: 2.01%

Q: For `CNC(=O)N1CC[C@@H]2CN(Cc3cccc(OC)c3)S(=O)(=O)[C@@H]2CC1`, which Percent Effect is on record?
A: -16.2%

Q: Which Percent Effect does the source give for `C1CCN(CCO[C@@H]2CC[C@H]3[C@H]2OCCN3CC2CCOCC2)C1` here?
A: -4.73%

Q: For `O=C1CCCC2=C1C(c1cc(Cl)ccc1F)Nc1nonc1N2` (stereo unspecified), which Percent Effect is on record?
A: -14.9%

Q: Which Percent Effect does the source give for `NC(=O)N1CCCN(CCc2nc(-c3cccc(Cl)c3)no2)CC1` here?
A: 55.5%

Q: Which Percent Effect does the source give for `CN(C)C(=O)c1cc(-c2cnc(N)nc2)nc2cc(F)ccc12` here?
A: -19.1%

Q: `COc1ccccc1N1CCC(CNCc2cccc(C#N)c2)C1` (stereo unspecified) was tested. Which Percent Effect did it give?
A: 14.1%

Q: Which Percent Effect does the source give for `CCCN1C[C@H]2CC[C@@H]1CN(C(=O)Cc1c(C)nc(CC)[nH]c1=O)C2` here?
A: -18.4%

Q: For `Cc1ccc(S(=O)(=O)n2ccn(C(=O)CC(C)C)c2=O)cc1`, which Percent Effect is on record?
A: 10.8%

Q: `CC(=O)N1CCN2C(=O)N(Cc3ccc(F)cc3)C[C@H]2C1` was tested. Which Percent Effect did it give?
A: -33.1%

Q: How did the Percent Effect turn out when `CC(C)(NC(=O)c1ccc(-c2ccc(F)cc2)s1)C(N)=O` was run?
A: -17.8%

Q: With `COC(=O)CNC(=O)c1cn(-c2ccccn2)c(=O)c2ccccc12` as the compound, how does the Percent Effect read?
A: 41.4%

Q: How did the Percent Effect turn out when `N#Cc1cccc(N2CCCC(CO)(CCOc3ccccc3)C2)n1` (stereo unspecified) was run?
A: 132%

Q: How did the Percent Effect turn out when `Cc1ccccc1CN1CCN(c2ncnc3c2NC(=O)CN3)CC1` was run?
A: -5.54%

Q: Which Percent Effect does the source give for `Cn1cnc(-c2nc(C(=O)NC3CC3)c3ccccn23)c1` here?
A: 113%

Q: With `O=C(c1ccnnc1)N1CCN2C[C@H](Oc3cccnc3)C[C@H]2C1` as the compound, how does the Percent Effect read?
A: -17.2%

Q: How did the Percent Effect turn out when `CN(C)C(=O)c1cnc(-c2ccc3c(c2)OCO3)s1` was run?
A: 70.4%

Q: For `N#Cc1cc(C#N)c(SCCC(=O)Nc2ccc(F)cc2)nc1N`, which Percent Effect is on record?
A: -20.2%

Q: Which Percent Effect does the source give for `O=C(c1ccc(COc2ccccc2Cl)o1)N1N=CCC1(O)C(F)(F)F` (stereo unspecified) here?
A: 37.5%

Q: How did the Percent Effect turn out when `c1ccc(CN2CCO[C@H]3[C@H](OCCN4CCCC4)CC[C@@H]32)nc1` was run?
A: -5.53%

Q: How did the Percent Effect turn out when `Cc1noc(C)c1CN1C(=O)[C@H]2CC[C@@H]1CN(Cc1nccs1)C2` was run?
A: -22.4%

Q: Which Percent Effect does the source give for `CO[C@H]1CCN(Cc2c(C)noc2C)[C@@H]2CN(Cc3ccncc3)C[C@H]12` here?
A: 13.1%

Q: `O=S(=O)(c1c(N2CCCCC2)ccc2nonc12)N1CCCCC1` was tested. Which Percent Effect did it give?
A: 51.7%

Q: For `Cc1cc(-c2cnc(NC3CCCC3)nc2-c2ccco2)on1`, which Percent Effect is on record?
A: 27.1%

Q: For `O=C(c1ccccc1)N1C[C@@H]2CC[C@H](C1)N(C(=O)CN1CCOCC1)C2`, which Percent Effect is on record?
A: -38.5%

Q: How did the Percent Effect turn out when `O=C(Cc1cnccn1)N1C[C@H]2CC[C@@H]1CN(Cc1cscn1)C2` was run?
A: -24.8%
